For eight molecules, Potency and outcome results are on record in PubChem BioAssay (Tox21).

Where “and” joins values, the source holds several entries; their conditions need not be identical. Identical values can stand only once. Results filed as inconclusive are left out. Calls of active or inactive are those of the source. Unless noted, calls come from the whole dose curve; as a rule, active = well fitted curve in the direction sought with a large enough effect in the repeat runs; inconclusive = weak or mixed curves; inactive = no such curve, though single readings can be large; an effect the other way counts as inactive or inconclusive.

A short description of test [1]: qHTS assay for small molecules that induce genotoxicity in human embryonic kidney cells expressing luciferase-tagged ATAD5 (AID 651632). Note: nearly all actives have a fitted effect of over 15% in size. Note: potency is the fitted concentration of half-maximal effect. The procedure, abridged: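 DMSO vehicle served as the control. HEK293T reporter cells, 16 hr at 37C, then 30 min Amplite at room temperature; ATAD5 induction is measured as luciferase activity.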
On the technique in general: qHTS replaces the single test concentration by a dilution series.

Test [2] in a line: qHTS assay for small molecule agonists of the p53 signaling pathway - cell viability (AID 651633; calls by dose curve;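 note: p53RE-bla HCT reporter cells with a stable beta-lactamase p53 reporter; series mostly up to about 83 µM; nearly all actives have a fitted effect of over 30% in size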). A digest of the protocol:
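p53RE-bla cells, seeded at 4,000 per well and rested 5 h at 37 C/5% CO2, received compounds in DMSO for 16 h at 37 C. CellTiter-Glo was then added, and luminescence was read after 30 min at room temperature to gauge cytotoxicity.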

Test [3] can be described thus: qHTS assay for small molecules that induce genotoxicity in human embryonic kidney cells expressing luciferase-tagged ATAD5 - cell viability (AID 651634; calls by dose curve; note: nearly all actives have a fitted effect of over 25% in size). A digest of the protocol:
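Here HEK293T cells with the ATAD5 luciferase reporter are incubated with test compounds for 15.5 hr, and cytotoxicity is then gauged by measuring protease activity in live cells using fluorescence.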

Test [4] can be described thus: qHTS assay for small molecule disruptors of the mitochondrial membrane potential - cell viability (AID 720634; calls by dose curve; note: nearly all actives have a fitted effect of over 20% in size; note: potency is the fitted concentration of half-maximal effect). The procedure, abridged:
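Viability of HepG2 cells is scored from ATP content by luminescence; cells are exposed to compound for 1 hr at 37 C and 5% CO2, then dosed with m-MPI dye before the CellTiter-Glo reagent.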

Test [5] is described as follows: qHTS assay for small molecule disruptors of the mitochondrial membrane potential (AID 720635). Note: potency is the fitted concentration of half-maximal effect. A digest of the protocol:
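HepG2 cells (2,000/well) attached overnight at 37C, then took compound for 1 hr at 37C, 5% CO2. Mito-MPS dye was added for 30 min; fluorescence was read at 490/535 nm (monomers) and 540/590 nm (aggregates).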

Test [6] is described as follows: qHTS assay to test for compound auto fluorescence at 590 nm (red) in HepG2 cells (AID 720674). The procedure, abridged: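 Rose Bengal sodium served as the red fluorophore standard. HepG2 monolayers (overnight attachment, MEM with 10% FBS) were exposed to test compounds for 1 hr at 37 C and read at Ex 540/Em 590 nm.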
The nature of test [7]: qHTS assay to test for compound auto fluorescence at 460 nm (blue) in HEK293 cells (AID 720678). The procedure, abridged: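 HEK293 cells (2,000/well, medium with 10% dialyzed FBS) attached 4-5 hr, then exposed to compound overnight at 37C, 5% CO2. Blue fluorescence read at 405/460 nm, with triamterene as reference fluorophore.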
The nature of test [8]: qHTS assay to test for compound auto fluorescence at 590 nm (red) in HEK293 cells (AID 720679). The procedure, abridged: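 HEK293 cells (2,000/well, 10% dialyzed FBS) attached 4-5 hr, then dosed with compound or DMSO and incubated overnight at 37C, 5% CO2. Red fluorescence read at 540/590 nm, Rose Bengal sodium as reference fluorophore.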
The nature of test [9]: qHTS assay to test for compound auto fluorescence at 535 nm (green) in HEK293 cells (AID 720680).
A short description of test [10]: qHTS assay to test for compound auto fluorescence at 535 nm (green) in HEK293 cell free culture (AID 720682). A digest of the protocol: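 Compounds were pin-transferred into cell-free DMEM with 10% FBS, and green fluorescence was read at excitation 485 nm and emission 535 nm. Intensities were expressed as fluorescein-equivalent values.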
Test [11] can be described thus: qHTS assay to test for compound auto fluorescence at 590 nm (red) in HEK293 cell free culture (AID 720683). The procedure, abridged: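 Tox21 10K library compounds were pinned into cell-free DMEM with 10% FBS and fluorescence was read at excitation 540 nm. Activity is expressed as Rose Bengal sodium equivalency.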
Test [12] in a line: qHTS assay to test for compound auto fluorescence at 590 nm (red) in HepG2 cell free culture (AID 720684). The procedure, abridged:
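Readout: intrinsic compound fluorescence at 590 nm emission after 540 nm excitation, scaled to Rose Bengal sodium. Matrix was cell-free MEM with 10% FBS; DMSO vehicle wells served as control.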

Test [13] in a line: qHTS assay to test for compound auto fluorescence at 460 nm (blue) in HepG2 cell free culture (AID 720685). The procedure, abridged:
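Cell-free plates of MEM plus 10% FBS received 23 nL compound or DMSO vehicle; blue-channel (405/460 nm) intensity scored against triamterene as reference fluorophore.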

Test [14] can be described thus: qHTS assay to test for compound auto fluorescence at 535 nm (green) in HepG2 cell free culture (AID 720686).
Test [15] can be described thus: qHTS assay to test for compound auto fluorescence at 460 nm (blue) in HepG2 cells (AID 720687). The procedure, abridged:
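Cells (2,000/well in MEM with 10% FBS) attached overnight at 37 C, then were exposed to compound or DMSO for 1 hr at 37 C, 5% CO2. Fluorescence read at Ex/Em 405/460 nm, expressed as triamterene-equivalent signal.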

The target of test [16] is Glucocorticoid receptor (Homo sapiens) (UniProt P04150). Nature of the test: qHTS assay to identify small molecule antagonists of the glucocorticoid receptor (GR) signaling pathway (AID 720692; active = well fitted inhibition curve with a large enough effect in the signal ratio in the repeat runs, not every such curve was filed as active; the % refers to the signal ratio). A digest of the protocol: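 In a 1536-well cell format, compounds were added 4 h after seeding GR-bla HeLa cells, together with dexamethasone at 5 nM final; reporter activity was measured by FRET-substrate fluorescence following 18 h at 37 C.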

The nature of test [17]: qHTS assay to test for compound auto fluorescence at 535 nm (green) in HepG2 cells (AID 720675).
Test [18] in a line: qHTS assay to test for compound auto fluorescence at 460 nm (blue) in HEK293 cell free culture (AID 720681). The procedure, abridged: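 Test compounds were pinned into cell-free culture medium (DMEM with 10% FBS) and fluorescence was read directly at Ex/Em 405/460 nm. Signals were expressed as fluorescence equivalents of triamterene, with DMSO vehicle as control.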
The target of test [19] is Glucocorticoid receptor (Homo sapiens) (UniProt P04150). Nature of the test: qHTS assay to identify small molecule agonists of the glucocorticoid receptor (GR) signaling pathway (AID 720691; active = well fitted activation curve with a large enough effect in the signal ratio in the repeat runs, not every such curve was filed as active; the % refers to the signal ratio). The procedure, abridged: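 Compounds in DMSO, alongside positive controls, were added to GR-bla HeLa reporter cells and incubated 18 h at 37 C; GRE-driven beta-lactamase was detected by fluorescence after 2 h with FRET substrate at room temperature.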

Chain of Glucocorticoid receptor (Homo sapiens) (P04150 whole entry, looked up): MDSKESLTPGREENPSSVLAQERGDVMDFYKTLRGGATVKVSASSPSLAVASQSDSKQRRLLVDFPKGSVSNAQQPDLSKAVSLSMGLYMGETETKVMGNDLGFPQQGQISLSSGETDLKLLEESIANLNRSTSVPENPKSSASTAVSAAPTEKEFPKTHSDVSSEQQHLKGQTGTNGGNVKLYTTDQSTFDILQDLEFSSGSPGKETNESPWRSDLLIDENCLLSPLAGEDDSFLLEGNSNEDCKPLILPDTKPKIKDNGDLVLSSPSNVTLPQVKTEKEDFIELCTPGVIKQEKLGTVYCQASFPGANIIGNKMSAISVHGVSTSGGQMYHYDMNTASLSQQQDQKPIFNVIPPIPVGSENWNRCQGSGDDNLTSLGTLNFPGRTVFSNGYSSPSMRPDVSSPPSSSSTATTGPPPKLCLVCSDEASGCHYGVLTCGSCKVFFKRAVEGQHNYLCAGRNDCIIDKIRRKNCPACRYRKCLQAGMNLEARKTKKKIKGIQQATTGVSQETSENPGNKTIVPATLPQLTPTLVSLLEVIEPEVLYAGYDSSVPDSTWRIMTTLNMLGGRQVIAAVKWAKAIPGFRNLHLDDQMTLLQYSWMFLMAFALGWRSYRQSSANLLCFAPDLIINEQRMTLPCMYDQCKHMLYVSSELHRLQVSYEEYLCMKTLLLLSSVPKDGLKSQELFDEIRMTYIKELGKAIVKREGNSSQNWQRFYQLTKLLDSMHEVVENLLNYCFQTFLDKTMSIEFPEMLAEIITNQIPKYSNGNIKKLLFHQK

On to `Oc1cc(Cl)ccc1Cl`, for which the Potency result in test [1], in test [2], in test [3], in [4] and in [16] was “inactive” in each case. The Potency in test [5] was 28.1 µM (active) and 27.3 µM (active). Besides, the result in test [6], in test [7], in test [8], in [9], in test [10] and in [11] was inactive. The call in [12], in [13], in [14] and in test [15] was inactive.

For `CN(C)C(=O)Nc1ccc(Cl)cc1`, the Potency result in test [1], in test [2], in [3], in test [4], in test [5] and in test [19] was “inactive” in each case. For the same molecule, the Potency entry in [16] is “inactive”. Further, the molecule was classed as inactive in test [6], in test [17], in [7], in test [8], in test [9] and in test [18]. In addition, the outcome in test [10], in test [11], in [12], in test [13], in test [14] and in test [15] was inactive.

Take `Nc1ccc(Cl)cc1N`: the Potency in test [1] was 56.7 µM (active) and 5.45 µM (active); in [5], 4.5 µM (active) and 770 nM (active). Besides, the Potency result in test [2], in [3], in [4], in [19] and in [16] was “inactive” throughout. The outcome in test [17], in test [7], in [8], in [18], in test [10] and in [11] was inactive. Moreover, the outcome in [12], in test [13], in [14] and in test [15] was inactive.

On to `N#Cc1cc(Br)c(O)c(Br)c1`, for which the Potency entry in test [1], in [2] and in test [3] was “inactive” throughout. The Potency in [4] is 11.7 µM (active); in test [5], 13.7 µM (active) and 4.17 µM (active). Moreover, the call in [17], in [7], in test [8], in test [9], in [18] and in test [10] was inactive. Moreover, the molecule was classed as inactive in [11], in [13], in test [14] and in test [15].

Take `Brc1ccc(Oc2cc(Br)c(Br)cc2Br)c(Br)c1`: the Potency entry in test [1], in test [2], in [3] and in test [4] was “inactive” in each case. In addition, the Potency in test [5] is 4.86 µM (active) and 8.7 µM (active). In addition, the molecule was called inactive in [17], in [7], in test [8], in test [18], in test [10] and in test [11]. Also, the outcome in [12], in [13], in [14] and in [15] was inactive.

Turning to `Nn1cnnc1`, the Potency result in test [1], in [2], in [3], in test [4], in [5] and in test [19] was “inactive” in each case. In addition, the Potency result in [16] was “inactive”. Further, the result in test [17], in test [7], in [8], in [18], in [10] and in [11] was inactive. Moreover, the outcome in [12], in test [13], in [14] and in [15] was inactive.

On to `CCCCCCCCOC(=O)c1ccccc1C(=O)OCCCCCCCC`, for which the Potency entry in test [1], in test [2], in [3], in test [4] and in test [5] was “inactive” throughout. The call in [6], in test [7], in test [8], in test [9], in [10] and in test [11] was inactive. Moreover, the molecule was called inactive in [12], in test [13], in test [14] and in [15].

Consider `CCC(C)c1ccc(O)cc1` (configuration not stated), for which the Potency result in test [1], in [2], in test [3], in test [4] and in test [16] was “inactive” each time. Moreover, the Potency in test [5] was 27.6 µM (active) and 24.3 µM (active). The molecule was called inactive in test [6], in test [17], in test [7], in test [8], in test [9] and in test [18]. The molecule was classed as inactive in test [10], in test [11], in test [12], in test [13], in test [14] and in [15].
